# Source: PubChem BioAssay (NCATS)
# Results filed as inconclusive are left out. Values without a mark were called inactive. Activity calls are given as the source filed them. Calls come from the whole dose curve; as a rule, active = well fitted cell-killing curve with a large enough effect; inconclusive = small, poorly fitted or top-dose-only effect; inactive = flat fitted curve, though single readings scatter.
# Assay: Cell Viability - LYMP2-017 (AID 972); note: nearly all actives have a fitted effect of over 55% in size
# Conditions: LYMP2-017 lymphoblastoid cell viability; series mostly up to 92.2 µM; activity change, negative = cytotoxicity: at the top concentration
# Text: NIH Chemical Genomics Center [NCGC]
# NIH Molecular Libraries Screening Centers Network [MLSCN]
# National Institutes of Environmental Health Sciences [NIEHS]
# National Toxicology Program [NTP]
# We have developed a 1536-well cell-based assay for quantitative high throughput screening (qHTS) against a number of cell lines to determine in vitro cytotoxicity of small molecules. This particular assay uses a human lymphoblastoid cell line (LYMP2-017) purchased from Coriell Institute for Medical Research.
# NCGC Assay Protocol Summary:
# The CellTiter-Glo luminescent cell viability assay (Promega) is a homogeneous method to measure the number of viable cells in culture. The end point readout of this assay is based on quantitation of intracellular ATP, an indicator of metabolic activity, using the luciferase reaction. Luciferase catalyzes the oxidation of beetle Luciferin to oxyluciferin and light in the presence of ATP. The luminescent signal is proportional to amount of ATP present.
# Using the CellTiter-Glo luminescent cell viability assay, the amount of cellular ATP was measured in the lymphoblastoid cell line with complete culture medium following compound treatment for 24 hours. The assay was performed in opaque white Kalypsys 1536-well plates. In the screen, tetraoctylammonium bromide was used as positive control. Library compounds were measured for their ability to cause acute toxicity in the cell line, as reflected by a decrease in intracellular ATP levels, in a concentration-dependent manner. […] AC50 values were determined from concentration-response data modeled with the standard Hill equation.
# qHTS protocol for CellTiter Glo lymphoblastoid cellular assay
# [Step] [Parameter] [Value] [Description]
# 1. Reagent; 5 uL; 2500 lymphoblastoid cells/well
# 2. Time; 5 hr; 37 C incubation
# 4. Controls; 23 nL; Tetraoctylammonium bromide 6.4pM to 92 uM
# 5. Time; 24 hr; 37 C incubation
# 6. Reagent; 5 uL; CellTiter Glo reagent
# 7. Time; 30 min; Room Temperature
# 8. Detection; Luminescence; Viewlux plate reader
# Keywords: cell viability, cytotoxicity, lymphoblastoid cell line, luminescence, NTPHTS, NTPHTS_NCGC, NIEHS, DSSTox, MLSMR, MLSCN, NIH Roadmap, qHTS, NCGC
# % is set by controls: 0 for no effect and ±100 for the full control effect; potency is the fitted concentration of half-maximal effect.
SMILES,"activity change, negative = cytotoxicity [%]",Potency
CCC=O,4.51,–
Cc1ccc2nc(-c3ccc(N)cc3)sc2c1S(=O)(=O)O,-10.6,–
N#Cc1ccccc1,-1.83,–
C[C@@H]1O[C@@H](O[C@@H]2[C@@H](O)[C@H](OCCc3ccc(O)c(O)c3)O[C@H](CO[C@@H]3O[C@H](CO)[C@@H](O)[C@H](O)[C@H]3O)[C@H]2OC(=O)/C=C/c2ccc(O)c(O)c2)[C@H](O)[C@H](O)[C@H]1O,-17.5,–
CCOc1ccc(NC(C)=O)cc1N,-10,–
O=Cc1ccc(CO)o1,-0.311,–
NC(=O)NC(N)=O,4.53,–
Nc1nc(-c2ccccc2)cs1,-2.72,–
CSCCC=O,-9.05,–
O=P(O)(OCc1ccccc1)OCc1ccccc1,0.0848,–
CO[Si](CCCNCCC[Si](OC)(OC)OC)(OC)OC,3.75,–
Cc1ccc(CO)cc1,-6.12,–
Cc1cscn1,-5.41,–
Cc1ccccc1Br,-0.964,–
Cc1ccc2ccccc2c1[N+](=O)[O-],7.48,–
Nc1cccc(O)c1,-5.31,–
Nc1cc([N+](=O)[O-])ccc1C(=O)O,-11.2,–
C=C(C)C(=O)OC,4.68,–
CCOc1ccccc1N,6.13,–
O=c1[nH][nH]c(=O)c2cc([N+](=O)[O-])ccc12,-12.4,–

SMILES,"activity change, negative = cytotoxicity [%]",Potency
Cc1ccc2ncccc2c1,5.8,–
CC1=C(/C=C/C(C)=C/C=C/C(C)=C\C=O)C(C)(C)CCC1,–,50.1 µM (active)
Clc1ccccn1,-6.96,–
CC(=O)OCc1ccco1,0.28,–
CCCOCC(C)OCC(C)O (stereo not given),0.666,–
CC(C)(C)OCC1CO1 (stereo not given),3.03,–
O=C(Cl)c1ccccc1[N+](=O)[O-],-10.8,–
O=C(O)c1c(Cl)cccc1Cl,-22.1,–
NC(=S)NNC(N)=S,-7.4,–
C=CCCCC,-11.1,–
CC(=O)Nc1ccc(N)cc1,-5.26,–
CCN(C(=O)N(CC)c1ccccc1)c1ccccc1,-15.2,–
C=Cc1ccc(C=C)cc1,3.45,–
CC1(N)CCC(C(C)(C)N)CC1 (stereo not given),-11.3,–
CCCCCCCCC,-15.3,–
Cc1ccccc1C(=O)O,0.76,–
CCCCCCCCC/C=C/CC1CC(=O)OC1=O (stereo not given),2.34,–
COC(=O)c1ccccc1,-7.57,–
C=C(C)C1CC=C(C)C(OC(C)=O)C1 (stereo not given),4.82,–
O=C(O)c1ccccc1Cl,-9.95,–
